Results on 27 compounds are retold here after the supplement of paper PMC7366291.

Common to all, as to details: 25 µM; exposure: 24-48 hpf
Assay [1] has as its system Danio rerio Tg(wt1b:EGFP) embryo, pronephros. In words: glomerular separation, fold change vs DMSO control; higher = glomeruli further apart (abnormal). In a few lines: (§1)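 Features are reported as fold changes against the mean of same-day DMSO-treated embryos. Before that, values more than 2 SD away from the feature mean were excluded. The embryos, dechorionated Tg(wt1b:EGFP) zebrafish, had been exposed from 24 to 48 hpf at 28.5°C to 25 μM compound in 0.5% DMSO in HEPES-buffered E3 with 0.003% PTU, and distances and angles came from 16 manually set points on maximum projections of dorsal pronephros images in Fiji.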

For assay [2] the test system is unchanged. In words: glomerular width (mean of left and right), fold change vs DMSO control; higher = wider glomerulus. In a few lines: as §1
The test system is the same in assay [3]. Description: fraction of imaged embryos annotated as normal kidney; higher = less nephrotoxic; extreme values may be limits of the assay. In a few lines: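 The value given is the share of embryos in each treatment scored as having a normal kidney. To obtain it, dechorionated Tg(wt1b:EGFP) zebrafish embryos were treated from 24 to 48 hpf at 28.5°C with 25 μM compound in 0.5% DMSO, in 5 mM HEPES-buffered E3 with 0.003% PTU. Pronephroi were imaged by widefield fluorescence (470 nm, 10 z-slices), and every embryo was annotated by hand from maximum projections.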

Assay [4] shares this test system. In words: pronephric angle neck segment to proximal convoluted tubule (mean of left and right), fold change vs DMSO control; higher = larger pronephric angle. In a few lines:
as §1

Structures are written as SMILES. Where a name gives a salt, the structure may show the parent alone. ± gives the standard deviation or the standard deviation of the averaged measurements.

Regarding `CC(=O)Oc1cc(C(F)(F)F)ccc1C(=O)O` [Triflusal], the glomerular separation in assay [1] was 1.26 ± 0.59. In addition, in assay [2], the glomerular width stood at 0.901 ± 0.012. Further, in assay [3], the “fraction of imaged embryos annotated as normal kidney” value (shortened to “fraction of imaged embryos annotated”) stood at 0.917. Further, the “pronephric angle neck segment” value in assay [4] came to 1.02 ± 0.031.

The compound `CCCCC1C(=O)N(c2ccccc2)N(c2ccc(O)cc2)C1=O` (stereo not drawn) [Oxyphenbutazone] gave a glomerular separation in assay [1] of 1.27 ± 0.44. In assay [2], the glomerular width was 0.983 ± 0.027. In addition, the “fraction of imaged embryos annotated” value in assay [3] is 1. The “pronephric angle neck segment” value in assay [4] is 0.998 ± 0.06.

Turning to `Cn1c(=O)c2nc[nH]c2n(C)c1=O` [Theophylline monohydrate], the glomerular separation in assay [1] is 0.92 ± 0.21. The compound also yielded a glomerular width in assay [2] of 0.999 ± 0.047. Besides, in assay [3], the “fraction of imaged embryos annotated” value amounted to 1. For the same compound, the “pronephric angle neck segment” value in assay [4] came out at 1 ± 0.011.

Turning to `CNCCC=C1c2ccccc2C=Cc2ccccc21` [Norcyclobenzaprine], the glomerular separation in assay [1] stood at 1.12 ± 0.86. Besides, in assay [2], the glomerular width was 1.01 ± 0.051. Further, the “fraction of imaged embryos annotated” value in assay [3] turned out to be 0.833. Also, the “pronephric angle neck segment” value in assay [4] was found to be 0.94 ± 0.027.

In assay [1], `COCCOC(=O)C1=C(C)NC(C)=C(C(=O)OC(C)C)C1c1cccc([N+](=O)[O-])c1` (stereo not drawn) [Nimodipine] gave a glomerular separation of 1.64 ± 1.1. In assay [2], this compound showed a glomerular width of 0.786 ± 0.066. The “fraction of imaged embryos annotated” value in assay [3] is 0.5. Further, in assay [4], the “pronephric angle neck segment” value came out at 0.954 ± 0.049.

In the case of `CN1CCOC(c2ccccc2)c2ccccc2C1` (stereo not drawn) [Nefopam hydrochloride], the glomerular separation in assay [1] is 0.828 ± 0.19. The glomerular width in assay [2] turned out to be 0.982 ± 0.05. The “fraction of imaged embryos annotated” value in assay [3] amounted to 0.909. The “pronephric angle neck segment” value in assay [4] stood at 1.02 ± 0.012.

For `COc1ccc2cc(CCC(C)=O)ccc2c1` [Nabumetone], in assay [1], the glomerular separation was found to be 1.26 ± 0.44. Also, the glomerular width in assay [2] was determined as 1 ± 0.011. Also, the “fraction of imaged embryos annotated” value in assay [3] was 0.75. In addition, in assay [4], the “pronephric angle neck segment” value stood at 1.06 ± 0.038.

In turn, `Cc1cccc(Nc2ccncc2S(=O)(=O)NC(=O)NC(C)C)c1` [Torsemide] displayed a glomerular separation in assay [1] of 1.12 ± 0.3. This compound gave a glomerular width in assay [2] of 0.95 ± 0.015. Further, the “fraction of imaged embryos annotated” value in assay [3] stood at 1. Further, the “pronephric angle neck segment” value in assay [4] came out at 0.905 ± 0.03.

Take `CN(Cc1cnc2nc(N)nc(N)c2n1)c1ccc(C(=O)N[C@@H](CCC(=O)O)C(=O)O)cc1` (racemic) [Amethopterin (R,S)]: the glomerular separation in assay [1] came out at 1.29 ± 0.49. Further, in assay [2], the glomerular width came out at 0.996 ± 0.022. For the same compound, in assay [3], the “fraction of imaged embryos annotated” value turned out to be 0.75. The “pronephric angle neck segment” value in assay [4] worked out at 1.03 ± 0.036.

In the case of `CC(C)NC[C@H](O)COc1ccc(CC(N)=O)cc1` [(S)-(-)-Atenolol], the glomerular separation in assay [1] is 0.84 ± 0.24. Further, the glomerular width in assay [2] amounted to 0.918 ± 0.067. For the same compound, the “fraction of imaged embryos annotated” value in assay [3] was determined as 0.5. Besides, the “pronephric angle neck segment” value in assay [4] amounted to 0.959 ± 0.08.

As for `Cc1cccc(N(C)C(=S)Oc2ccc3ccccc3c2)c1` [Tolnaftate], the glomerular separation in assay [1] stood at 2.28 ± 1.3. Besides, the glomerular width in assay [2] worked out at 0.952 ± 0.03. In assay [3], the “fraction of imaged embryos annotated” value is 0.75. In addition, the “pronephric angle neck segment” value in assay [4] was 1.05 ± 0.065.

In assay [1], `C=C1C[C@H]2[C@@H]3C=C(C)C4=CC(=O)CC[C@]4(C)[C@H]3CC[C@]2(C)[C@@]1(OC(C)=O)C(C)=O` [Melengestrol acetate] came in with a glomerular separation of 0.846 ± 0.24. For the same compound, in assay [2], the glomerular width was found to be 1.07 ± 0.039. Further, the “fraction of imaged embryos annotated” value in assay [3] was determined as 0.917. The “pronephric angle neck segment” value in assay [4] stood at 1.02 ± 0.066.

In assay [1], `Cc1cnc(NC(=O)C2=C(O)c3ccccc3S(=O)(=O)N2C)s1` [Meloxicam] returned a glomerular separation of 6.33 ± 2.2. The compound also gave a glomerular width in assay [2] of 0.678 ± 0.021. Besides, the “fraction of imaged embryos annotated” value in assay [3] came to 0. The “pronephric angle neck segment” value in assay [4] was found to be 1.76 ± 0.0091.

As to `CO[C@H]1/C=C/O[C@@]2(C)Oc3c(C)c(O)c4c(O)c(c(/C=N/N5CCN(C)CC5)c(O)c4c3C2=O)NC(=O)/C(C)=C\C=C\[C@H](C)[C@H](O)[C@@H](C)[C@@H](O)[C@@H](C)[C@H](OC(C)=O)[C@@H]1C` [Rifampicin], the glomerular separation in assay [1] turned out to be 1.08 ± 0.28. Further, in assay [2], the glomerular width worked out at 1.02 ± 0.018. For the same compound, the “fraction of imaged embryos annotated” value in assay [3] was found to be 0.833. Further, the “pronephric angle neck segment” value in assay [4] worked out at 0.991 ± 0.022.

In assay [1], `CCOCCn1c(N2CCCN(C)CC2)nc2ccccc21` [Emedastine] showed a glomerular separation of 0.707 ± 0.16. Further, in assay [2], the glomerular width stood at 0.979 ± 0.051. For the same compound, the “fraction of imaged embryos annotated” value in assay [3] came out at 0.917. Moreover, the “pronephric angle neck segment” value in assay [4] was 0.9917 ± 0.0031.

As for `NC(N)=Nc1nc(CSCC/C(N)=N/S(N)(=O)=O)cs1` [Famotidine], in assay [1], the glomerular separation was 1.11 ± 0.48. In addition, the glomerular width in assay [2] was 0.98 ± 0.038. For the same compound, the “fraction of imaged embryos annotated” value in assay [3] is 0.833. In addition, the “pronephric angle neck segment” value in assay [4] came out at 0.9801 ± 0.0036.

For `S=c1[nH]cnc2nc[nH]c12` [Mercaptopurine], the glomerular separation in assay [1] was found to be 0.832 ± 0.28. The glomerular width in assay [2] amounted to 0.991 ± 0.088. Also, in assay [3], the “fraction of imaged embryos annotated” value was found to be 0.75. Moreover, the “pronephric angle neck segment” value in assay [4] was 0.992 ± 0.07.

`NC(=O)c1cc[n+](CC2=C(C(=O)[O-])N3C(=O)[C@@H](NC(=O)[C@@H](c4ccccc4)S(=O)(=O)O)[C@H]3SC2)cc1` [Cefsulodin sodium salt] came in with a glomerular separation in assay [1] of 0.67 ± 0.22. The same compound displayed a glomerular width in assay [2] of 1.08 ± 0.02. In addition, in assay [3], the “fraction of imaged embryos annotated” value was 0.833. The “pronephric angle neck segment” value in assay [4] was 0.976 ± 0.034.

Turning to `CC(C)(C)NC(=O)[C@H]1CC[C@H]2[C@@H]3CC[C@H]4NC(=O)C=C[C@]4(C)[C@H]3CC[C@]12C` [Finasteride], the glomerular separation in assay [1] stood at 0.797 ± 0.34. Further, the glomerular width in assay [2] was 0.937 ± 0.018. Also, the “fraction of imaged embryos annotated” value in assay [3] turned out to be 0.917. The “pronephric angle neck segment” value in assay [4] was 1.04 ± 0.023.

Take `Cc1cccc(C)c1OCC(C)N` (stereo not drawn) [Mexiletine hydrochloride]: in assay [1], the glomerular separation stood at 0.9 ± 0.27. The glomerular width in assay [2] was 0.98 ± 0.033. Moreover, the “fraction of imaged embryos annotated” value in assay [3] amounted to 0.917. Further, the “pronephric angle neck segment” value in assay [4] is 0.98 ± 0.041.

The compound `COC(=O)Nc1nc2cc(C(=O)c3ccccc3)ccc2[nH]1` [Mebendazole] registered a glomerular separation in assay [1] of 4.75 ± 1.7. The same compound displayed a glomerular width in assay [2] of 0.552 ± 0.014. The “fraction of imaged embryos annotated” value in assay [3] is 0. Besides, in assay [4], the “pronephric angle neck segment” value amounted to 1.91 ± 0.057.

In assay [1], `O=C1C(CC[S+]([O-])c2ccccc2)C(=O)N(c2ccccc2)N1c1ccccc1` (stereo not drawn) [Sulfinpyrazone] returned a glomerular separation of 1.21 ± 0.35. Also, the glomerular width in assay [2] was 1.02 ± 0.03. The “fraction of imaged embryos annotated” value in assay [3] was 0.833. In addition, in assay [4], the “pronephric angle neck segment” value worked out at 1 ± 0.012.

Consider `NNC(=O)c1ccncc1` [Isoniazid], for which the glomerular separation in assay [1] is 0.891 ± 0.099. The same compound showed a glomerular width in assay [2] of 1.09 ± 0.032. In assay [3], the “fraction of imaged embryos annotated” value came out at 1. Besides, the “pronephric angle neck segment” value in assay [4] came out at 0.978 ± 0.02.

In assay [1], `CCC1(C)CC(=O)NC1=O` (stereo not drawn) [Ethosuximide] came in with a glomerular separation of 0.979 ± 0.37. The compound also had a glomerular width in assay [2] of 1.07 ± 0.029. Also, the “fraction of imaged embryos annotated” value in assay [3] came to 0.833. Besides, the “pronephric angle neck segment” value in assay [4] is 0.972 ± 0.013.

Take `CC(C)(C(=O)O)c1ccc(C(O)CCCN2CCC(C(O)(c3ccccc3)c3ccccc3)CC2)cc1` (stereo not drawn) [Fexofenadine hydrochloride]: the glomerular separation in assay [1] amounted to 0.859 ± 0.33. In addition, the glomerular width in assay [2] is 1.12 ± 0.028. In assay [3], the “fraction of imaged embryos annotated” value was 0.833. The “pronephric angle neck segment” value in assay [4] is 0.956 ± 0.033.

`CC(C)OC(=O)C(C)(C)Oc1ccc(C(=O)c2ccc(Cl)cc2)cc1` [Fenofibrate]: the glomerular separation in assay [1] came to 6.84 ± 3.3. This compound yielded a glomerular width in assay [2] of 0.648 ± 0.076. The “fraction of imaged embryos annotated” value in assay [3] worked out at 0. Further, in assay [4], the “pronephric angle neck segment” value was determined as 1.801 ± 0.0082.

The compound `O=C(O)CNC(=O)C(CS)Cc1ccccc1` (stereo not drawn) [Thiorphan] came in with a glomerular separation in assay [1] of 0.84 ± 0.35. For the same compound, the glomerular width in assay [2] stood at 1.04 ± 0.036. Besides, the “fraction of imaged embryos annotated” value in assay [3] amounted to 0.75. In addition, the “pronephric angle neck segment” value in assay [4] was 0.994 ± 0.017.
